Values joined by “and” are separate entries in the source; they are usually repeats but may differ in a detail not shown here. Equal entries are not always repeated. Results filed as inconclusive are left out. Some compounds were tested as several samples or in several runs, with calls that do not always agree. Active and inactive are the calls of the source. Unless noted, calls come from the whole dose curve; as a rule, active = well fitted curve in the direction sought with a large enough effect in the repeat runs; inconclusive = weak or mixed curves; inactive = no such curve, though single readings can be large; an effect the other way counts as inactive or inconclusive.
Assays:
[1] = target: Retinoic acid receptor RXR-alpha (Homo sapiens) (UniProt P19793); experiment: qHTS assay to identify small molecule agonists of the RXR signaling pathway (AID 1159527; calls by dose curve; note: nearly all actives have a fitted effect of over 35% in size; note: potency is the fitted concentration of half-maximal effect)
Chain of Retinoic acid receptor RXR-alpha (Homo sapiens) (P19793 whole entry, looked up): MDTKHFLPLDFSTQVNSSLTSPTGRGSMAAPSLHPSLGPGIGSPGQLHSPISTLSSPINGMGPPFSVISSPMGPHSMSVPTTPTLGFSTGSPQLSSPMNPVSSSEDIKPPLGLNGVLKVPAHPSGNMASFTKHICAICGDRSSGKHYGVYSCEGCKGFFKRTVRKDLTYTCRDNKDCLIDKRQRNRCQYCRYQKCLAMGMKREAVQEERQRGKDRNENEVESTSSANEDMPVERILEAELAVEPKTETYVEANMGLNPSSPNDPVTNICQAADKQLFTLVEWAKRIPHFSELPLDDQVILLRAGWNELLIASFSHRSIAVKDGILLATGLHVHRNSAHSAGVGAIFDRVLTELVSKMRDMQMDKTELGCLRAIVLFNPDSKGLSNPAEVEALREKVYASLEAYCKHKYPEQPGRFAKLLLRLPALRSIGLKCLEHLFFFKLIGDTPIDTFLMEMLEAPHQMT
How it was run: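 Cells plated at 2,000/well, rested 5 hr at 37 C, pin-dosed with DMSO compound solutions, incubated 16 hr, then loaded with B/G FRET substrate for 2 hr at RT before dual-emission fluorescence reading.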

[2] = qHTS assay to identify small molecule agonists of the RXR signaling pathway - cell viability counter screen (AID 1159529); note: nearly all actives have a fitted effect of over 50% in size; note: potency is the fitted concentration of half-maximal effect
How it was run: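 Steps: seed RXR-alpha-UAS-bla HEK 293T cells in assay medium containing 2% charcoal-stripped FBS; incubate 5 hr; add compounds in DMSO; incubate 16 hr at 37 C; after the bla read, add CellTiter-Glo and read luminescence at 30 min.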

[3] = qHTS assay to identify small molecule antagonists of the retinoid acid receptor (RAR) signaling pathway - cell viability counter screen (AID 1159551); note: nearly all actives have a fitted effect of over 35% in size
How it was run: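 In this counter screen, the RARE-luciferase line C3RL4 was exposed for 6 h at 37 C and 5% CO2 to compounds with retinol at 1 uM final. Cellular ATP, read by luminescence, served as the viability measure.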

[4] = qHTS assay to identify small molecule antagonists of the retinoic acid receptor (RAR) signaling pathway (AID 1159552; note: nearly all actives have a fitted effect of over 50% in size)
How it was run: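 Retinol at 1 uM final stimulated RARE-luciferase expression in C3RL4 cells exposed to test compounds for 6 hr at 37 C. Reduced luminescence, read 30 min after detection reagent, indicated pathway antagonism.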

[5] = qHTS assay to identify small molecule agonists of the retinoic acid receptor (RAR) signaling pathway (AID 1159553); note: potency is the fitted concentration of half-maximal effect
How it was run: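 In this cell-based screen, 1,000 C3RL4 cells per well were cultured overnight, dosed with test chemicals in DMSO for 6 hr, and assessed for RARE luciferase luminescence.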

[6] = qHTS assay to identify small molecule antagonists of the estrogen related receptor (ERR) signaling pathway from Tox21 library - cell viability counter screen (AID 1224834); note: nearly all actives have a fitted effect of over 30% in size
How it was run: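 Counter screen run in ERR cells (2,000 cells/well): cells pre-incubated 6 h, then treated with compounds for 17.5 h at 37 C. Fluorescence was read 30 min after CellTiter-Fluor addition.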

[7] = target: Luciferin 4-monooxygenase (Photinus pyralis) (UniProt P08659); experiment: qHTS assay to identify small molecule inhibitors of firefly luciferase (AID 1224835); note: series mostly up to about 120 µM; nearly all actives have a fitted effect of over 25% in size
Chain of Luciferin 4-monooxygenase (Photinus pyralis) (P08659 whole entry, looked up): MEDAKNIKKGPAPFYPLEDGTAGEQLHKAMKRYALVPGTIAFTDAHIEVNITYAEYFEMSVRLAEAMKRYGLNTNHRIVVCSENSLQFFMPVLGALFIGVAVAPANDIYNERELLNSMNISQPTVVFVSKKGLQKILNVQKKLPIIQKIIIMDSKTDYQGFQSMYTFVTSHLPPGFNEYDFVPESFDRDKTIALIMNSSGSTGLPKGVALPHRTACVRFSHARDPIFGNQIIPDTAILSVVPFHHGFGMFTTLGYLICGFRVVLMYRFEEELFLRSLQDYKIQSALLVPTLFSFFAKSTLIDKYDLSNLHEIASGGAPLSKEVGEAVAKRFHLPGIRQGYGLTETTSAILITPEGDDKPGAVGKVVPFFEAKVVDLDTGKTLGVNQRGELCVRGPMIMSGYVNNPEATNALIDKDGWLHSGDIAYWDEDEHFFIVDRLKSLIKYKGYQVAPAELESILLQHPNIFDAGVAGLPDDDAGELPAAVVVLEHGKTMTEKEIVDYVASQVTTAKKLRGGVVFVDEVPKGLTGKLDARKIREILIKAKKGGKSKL
How it was run: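 Biochemical qHTS: compounds run as interplate titrations against purified firefly enzyme, with D-luciferin and ATP each at its KM concentration. Light output recorded by CCD imaging.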

[8] = qHTS assay to identify small molecule agonists of the constitutive androstane receptor (CAR) signaling pathway - cell viability counter screen (AID 1224836); note: series mostly up to about 92 µM; nearly all actives have a fitted effect of over 45% in size
How it was run: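 Cells were seeded and incubated 4 hrs. Compounds were added across 15 concentrations together with PK11195 at 0.75 uM final. Plates were incubated 23 hrs at 37 C. CellTiter-Fluor was added and fluorescence measured.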

[9] = qHTS assay to identify small molecule antagonists of the constitutive androstane receptor (CAR) signaling pathway - cell viability counter screen (AID 1224837); note: series mostly up to about 92 µM; nearly all actives have a fitted effect of over 45% in size
How it was run: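 CITCO at 50 nM final was added alongside compounds (15 concentrations) to double-stable hCAR/CYP2B6-2.2kb HepG2 cells. Following 23 hr at 37 C, cell viability was quantified by CellTiter-Fluor fluorescence intensity.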

[10] = target: Nuclear receptor subfamily 1 group I member 3 (Homo sapiens) (UniProt Q14994); experiment: qHTS assay to identify small molecule antagonists of the constitutive androstane receptor (CAR) signaling pathway (AID 1224838); note: nearly all actives have a fitted effect of over 40% in size
Chain of Nuclear receptor subfamily 1 group I member 3 (Homo sapiens) (Q14994 whole entry, looked up): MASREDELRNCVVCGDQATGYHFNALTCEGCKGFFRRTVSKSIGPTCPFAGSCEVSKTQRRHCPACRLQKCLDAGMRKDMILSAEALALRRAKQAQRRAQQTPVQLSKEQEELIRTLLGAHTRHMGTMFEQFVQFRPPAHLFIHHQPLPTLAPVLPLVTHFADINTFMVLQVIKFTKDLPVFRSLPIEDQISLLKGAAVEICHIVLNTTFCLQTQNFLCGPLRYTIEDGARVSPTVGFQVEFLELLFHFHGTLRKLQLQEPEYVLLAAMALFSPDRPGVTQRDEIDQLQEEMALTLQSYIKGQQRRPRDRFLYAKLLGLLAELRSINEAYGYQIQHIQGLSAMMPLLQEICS
How it was run: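 Inhibition of CITCO-driven (50 nM final) CYP2B6 reporter expression is measured in HepG2 cells stably carrying hCAR. Fifteen compound concentrations are applied for 24 h at 37 C, followed by luciferase luminescence.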

[11] = target: Nuclear receptor subfamily 1 group I member 3 (Homo sapiens) (UniProt Q14994); experiment: qHTS assay to identify small molecule agonists of the constitutive androstane receptor (CAR) signaling pathway (AID 1224839); note: series mostly up to about 92 µM; nearly all actives have a fitted effect of over 15% in size
How it was run: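 Cells were plated and incubated 4 hrs, then dosed with compounds at 15 concentrations. PK11195 was added to 0.75 uM final. After 24 hrs at 37 C, luciferase luminescence was measured.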

[12] = qHTS assay to identify small molecule antagonists of the estrogen related receptor signaling pathway with the pleiotropic PPARgamma coactivator (PGC) from Tox21 10K library - cell viability counter screen (AID 1224840; active = well fitted cell-killing curve with a large enough effect in the repeat runs, not every such curve was filed as active; note: nearly all actives have a fitted effect of over 40% in size)
How it was run: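 Readout: fluorescence intensity from CellTiter-Fluor after 30 min at 37 C/5% CO2. Preceded by 17.5 h treatment of PGC/ERR cells with DMSO-dissolved compounds, added 6 h post-seeding.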

[13] = qHTS assay to identify small molecule antagonists of the estrogen related receptor signaling pathway with the pleiotropic PPARgamma coactivator (PGC) from Tox21 10K library (AID 1224841; call rule not given here; note: series mostly up to about 92 µM; actives are mostly falling curves and most rising ones were filed inactive; nearly all actives have a fitted effect of over 50% in size)
How it was run: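 One-Glo luminescence, measured after half an hour at room temperature, quantified reporter output of PGC/ERR cells. These had been plated at 2,000 per well, incubated 6 h, dosed with compounds in DMSO, then kept 18 h at 37 C.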

[14] = qHTS assay to identify small molecule agonists of the estrogen related receptor signaling pathway with the pleiotropic PPARgamma coactivator (PGC) from Tox21 10K library (AID 1224842); note: nearly all actives have a fitted effect of over 15% in size
How it was run: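 PGC/ERR reporter cell line, 2,000 cells per well, incubated 6 h at 37 C before 23 nL compound in DMSO was added. After 18 h at 37 C, One-Glo luminescence read following 30 min at room temperature.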

Measured: Potency

CCC(C)(O)CCCC(C)C (stereo not given)
inactive: [1] | [2] | [3] | [4] | [5] | [6] | [7] | [8] | [9] | [10] | [11] | [12]

CCC(C)OC(=O)c1ccc(O)cc1 (stereo not given)
inactive: [1] | [2] | [3] | [4] | [6] | [8] | [9] | [10] | [12] | [13]
active: [5] 61.1 µM

CC(C)CC(C)(O)C#CC(C)(O)CC(C)C (stereo not given)
12.1 µM (active) and inactive: [1]
inactive: [2] | [3] | [4] | [5] | [6] | [8] | [9] | [10] | [12] | [13] | [14]

Nc1ccc(S(=O)(=O)Nc2cnc3ccccc3n2)cc1
inactive: [1] | [2] | [3] | [6] | [7] | [8] | [9] | [10] | [12]

C=CC(C)(CCC=C(C)C)OC(C)=O (stereo not given)
inactive: [1] | [2] | [3] | [4] | [5] | [6] | [7] | [8] | [9] | [10] | [11] | [12]

Cc1cccc([N+](=O)[O-])c1C
inactive: [1] | [2] | [3] | [4] | [5] | [6] | [7] | [8] | [9] | [10] | [11] | [12]

NC=O
inactive: [1] | [2] | [3] | [4] | [5] | [6] | [7] | [8] | [9] | [12] | [13] | [14]

c1cc(-c2ccncc2)ccn1
inactive: [1] | [2] | [3] | [4] | [5] | [6] | [7] | [8] | [9] | [10] | [12]

C=C(C)C1CC=C(C)CC1 (stereo not given)
inactive: [1] | [2] | [3] | [6] | [7] | [8] | [9] | [10] | [12]

Nc1ccc(Cl)cc1Cl
inactive: [1] | [2] | [3] | [4] | [5] | [6] | [7] | [8] | [9] | [12] | [13] | [14]

OC(CCl)CCl
inactive: [1] | [2] | [3] | [6] | [7] | [8] | [9] | [10] | [11] | [12]

O=P(O)(O)O
inactive: [1] | [2] | [3] | [4] | [5] | [6] | [8] | [9] | [12]

C=C(C)C(=O)OCCOC(=O)C(=C)C
inactive: [1] | [2] | [3] | [4] | [5] | [6] | [7] | [8] | [9] | [10] | [11] | [12] | [13] | [14]

O=S(=O)(O)c1ccc(O)cc1
inactive: [1] | [2] | [3] | [4] | [5] | [6] | [7] | [8] | [9] | [12]

O=CCc1ccccc1
inactive: [1] | [2] | [3] | [4] | [5] | [6] | [7] | [8] | [9] | [10] | [12]

C/C=C/C(=O)O
inactive: [1] | [2] | [3] | [4] | [5] | [6] | [7] | [8] | [9] | [12] | [13] | [14]

CCCCOCCOCCO
inactive: [1] | [2] | [3] | [4] | [5] | [6] | [7] | [8] | [9] | [12]

CC(C)OC=O
inactive: [1] | [2] | [3] | [4] | [5] | [6] | [7] | [8] | [9] | [10] | [11] | [12] | [13] | [14]

CCCC(=O)O
inactive: [1] | [2] | [3] | [4] | [5] | [6] | [7] | [8] | [9] | [10] | [11] | [12] | [13] | [14]

Brc1cc(Oc2cc(Br)c(Br)c(Br)c2Br)c(Br)c(Br)c1Br
inactive: [1] | [3] | [4] | [5] | [6] | [7] | [8] | [9] | [10] | [11] | [12]
1.39 µM (active) and inactive: [2]

CCCCCCCCCCCO
inactive and 3.89 µM (active): [1]
inactive: [2] | [3] | [4] | [5] | [6] | [8] | [9] | [10] | [12] | [13] | [14]

Reference: PubChem BioAssay (Tox21)
